Shown are actives, neighbours in structure and some others; about 7% of the full set was active somewhere.
HP1b chromo inh = blocks HP1-beta chromodomain binding to methylated histone tails; AlphaScreen HP1-beta / biotin-H3K9me3 peptide binding; 0.56% of 390,000 active; Potency, µM (series often up to 114 µM), for the others: at the highest dose activity change, negative = inhibition, most hits filed as inhibitors; AID 540317; P83916; note: potency is the fitted concentration of half-maximal effect; nearly all actives have a fitted effect of over 70% in size
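Compound inhibition of the preformed complex between 50 nM HP1-beta and 50 nM biotinylated H3K9me3 peptide was read by AlphaScreen. Buffer was PBS pH 7.4 with 0.01% Tween-20. Incubations ran 30 min at room temperature, with 10 ug/mL donor/acceptor beads.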
KAT2A inh = blocks human GCN5L2 histone acetyltransferase; 0.21% of 390,000 active; Q92830; Potency, µM (top dose mostly 58.9 µM), for the others: top-dose activity change, negative = inhibition, actives largely listed as inhibitors; GCN5L2 HAT assay, ThioGlo1 CoA-SH fluorescence; AID 504327; note: potency is the fitted concentration of half-maximal effect; % is set by controls: 0 for no effect and ±100 for the full control effect
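Titration-based screen in which CoA formation is detected via maleimide probe ThioGlo1 (50uM) turning fluorescent on thiol reaction; substrates H3(1-25) 75uM and acetyl-CoA 70uM, GCN5L2 20nM, 20 min incubation at room temperature.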
PI5P4K alpha inh = inhibitors of human PI5P4K alpha | AID 652105 | 1.2% of 330,000 active | PI5P4Kalpha enzyme, ADP-Glo luminescence, 60 min; hits give low values | max response, % | P48426; active = max response of -50% or lower; inconclusive = between -30% and -50%; inactive = -30% or higher; note: value at the top dose of about 77 µM; % is set by controls: 0 for no effect and ±100 for the full control effect
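Luminescence from ADP-Glo served as readout of PI5P4Kalpha activity in a qHTS format. Reaction: enzyme, substrate, compound, ATP at 5 microM final, 60 min at RT.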
PLK1 PBD inh = blocks phosphopeptide binding to human PLK1 polo-box domain. Plk1 PBD binding of FITC phosphopeptide, fluorescence polarization. Potency, µM, without a hit: max response, negative = inhibition, most hits filed as inhibitors. 2.8% of 360,000 active. AID 720504; note: potency is the fitted concentration of half-maximal effect; series mostly up to about 57 µM; % is set by controls: 0 for no effect and ±100 for the full control effect; nearly all actives have a fitted effect of over 65% in size
Target sequence (P53350 whole entry, looked up, the tested form may be a part): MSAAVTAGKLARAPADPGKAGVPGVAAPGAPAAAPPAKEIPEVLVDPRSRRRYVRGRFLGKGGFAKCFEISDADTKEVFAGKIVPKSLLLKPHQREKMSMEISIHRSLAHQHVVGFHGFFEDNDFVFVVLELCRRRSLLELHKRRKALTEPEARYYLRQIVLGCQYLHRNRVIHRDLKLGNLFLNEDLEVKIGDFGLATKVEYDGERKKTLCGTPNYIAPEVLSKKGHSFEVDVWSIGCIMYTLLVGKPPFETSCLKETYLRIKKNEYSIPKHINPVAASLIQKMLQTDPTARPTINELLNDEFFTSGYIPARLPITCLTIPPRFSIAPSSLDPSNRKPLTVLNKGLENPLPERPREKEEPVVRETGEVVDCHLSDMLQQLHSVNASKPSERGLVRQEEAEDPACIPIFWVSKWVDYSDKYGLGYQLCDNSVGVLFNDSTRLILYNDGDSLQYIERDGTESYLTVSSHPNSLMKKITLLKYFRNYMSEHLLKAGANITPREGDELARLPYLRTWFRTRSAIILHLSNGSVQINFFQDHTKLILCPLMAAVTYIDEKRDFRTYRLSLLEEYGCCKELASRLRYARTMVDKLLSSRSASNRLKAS
JMJD2A Tudor inh = JMJD2A Tudor domain (human) inhibition. 4.4% of 390,000 active. O75164. AID 504339. AlphaScreen JMJD2A-Tudor / H3K4me3 peptide binding. Potency, µM (highest dose often 114 µM), without a hit: top-dose activity change, negative = inhibition, hits mostly inhibitors; note: potency is the fitted concentration of half-maximal effect; % is set by controls: 0 for no effect and ±100 for the full control effect; nearly all actives have a fitted effect of over 50% in size
BAZ2B inh = blocks human BAZ2B | AID 504333 | AlphaScreen BAZ2B-H3K14Ac peptide displacement | Q9UIF8 | 4.4% of 360,000 active | Potency, µM (series often up to 114 µM), for inactives: top-dose activity change, negative = inhibition, hits mostly inhibitors; note: potency is the fitted concentration of half-maximal effect; % is set by controls: 0 for no effect and ±100 for the full control effect; nearly all actives have a fitted effect of over 60% in size
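AlphaScreen displacement: compounds (up to 110uM) incubated 30 min at room temperature with a preformed 50 nM BAZ2B/50 nM biotinylated H3K14Ac peptide complex in PBS pH 7.4 with Tween-20. Donor and acceptor beads at 10 ug/mL final added, 20 min light-protected before reading.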
JMJD2E inh = JMJD2E (human) demethylase inhibition, confirmation; shares compounds with JMJD2A Tudor inh; Recombinant JMJD2E, FDH-coupled NADH fluorescence (FDH is formaldehyde dehydrogenase); Potency, µM (top dose mostly 56.8 µM), without a hit: top-dose activity change, negative = inhibition, usual class: inhibitors; 93% of 140 active; AID 2677
FDH inh = counter-screen for JMJD2E inhibitors: Pseudomonas putida formaldehyde dehydrogenase; 10% of 140 active; shares compounds with JMJD2A Tudor inh; AID 2680; Potency, µM (doses to about 56.7 µM), without a hit: top-dose activity, negative = inhibition, hits mostly inhibitors; FDH enzyme assay, NADH fluorescence kinetic
G9a confirm = inhibits human G9a histone lysine methyltransferase, hit confirmation. shares compounds with JMJD2A Tudor inh. G9a H3K9 monomethylation, AlphaScreen, 2 h. Potency, µM, usual class: inhibitors. 89% of 370 active; note: potency is the fitted concentration of half-maximal effect; nearly all actives have a fitted effect of over 65% in size
RGS4 inh = inhibits human RGS4, hit validation; shares compounds with JMJD2A Tudor inh; AID 602388; 80% of 25 active; Potency, µM, most hits filed as inhibitors; RGS4 GAP activity, Transcreener GDP fluorescence polarization
The depositor's hits bear a star; ? = inconclusive; / = no result shown; [ ] = dose if it differs, or a comment. Unless noted, calls come from the whole dose curve; as a rule, active = well fitted curve in the direction sought with a large enough effect; inconclusive = small, poorly fitted or top-dose-only effect, or another doubt; inactive = no such curve, though single readings can be large; an effect the other way counts as inactive or inconclusive.

SMILES	HP1b chromo inh	KAT2A inh	PI5P4K alpha inh	PLK1 PBD inh	JMJD2A Tudor inh	BAZ2B inh	G9a confirm	others
Cc1[nH]c2ccccc2c1/C=N/Nc1ccc([N+](=O)[O-])cc1	?	-21%	-7	16%	-28%	?	/
CC(=O)Nc1sc(NC(=O)c2ccc(Cl)cc2)nc1-c1cccs1	6%	0%	-9	-6%	-5%	-3%	/
O=C(CC1Sc2ncnn2C1=O)Nc1ccc(Br)cc1 (centres undefined)	?	-7%	?	-29%	25µM*	-2%	0.18*	JMJD2E inh=4µM*;FDH inh=0.28µM*
CC(C)C(NS(=O)(=O)c1cccs1)C(=O)NCCCN1CCCCCC1 (centres undefined)	10%	-6%	-5	-17%	-19%	-4%	/
C[C@H](NC(=O)OCc1ccccc1)C(=O)NNC(=O)[C@H](Cc1ccccc1)NC(=O)OC(C)(C)C	42%	37%	1	6%	-9%	-1%	/
CCN1C(=O)c2ccccc2S(=O)(=O)c2ccc(C(=O)NCc3ccc(F)cc3)cc21	9%	-10%	/	/	-16%	-15%	/
CCc1ccc(C(=O)CC2(O)C(=O)N(Cc3ccc(C)cc3)c3ccccc32)cc1 (centres undefined)	?	-7%	/	/	40µM*	10µM*	/	RGS4 inh=24*
CC(OC(=O)c1cccc(S(=O)(=O)N2CCOCC2)c1)C(=O)NC1CCCCC1C (centres undefined)	50%	-4%	-9	3%	-1%	24%	35*
CC(=O)Nc1c2c(nn1-c1cccc(Cl)c1)CS(=O)(=O)C2	24%	1%	6	-5%	-3%	-10%[57.1 µM]	/
Cc1ccc(N(CC(=O)Nc2cccc(Cl)c2)S(=O)(=O)c2cccs2)cc1	49%	-3%	/	/	-2%	/	/
O=C(Nc1cccc(C(F)(F)F)c1)Nc1nnc([C@@H]2C[C@H](O)[C@@H](CO)O2)s1	/	/	-3	1%	/	/	/
CCC(CC)CN1CCC(CN2C(=O)C(=O)NC[C@@H]2[C@@H](C)CC)CC1	10%	/	3	?	-35%	/	/
COc1ccc(Br)cc1CN1CCCCCCC1	?	-3%	/	5%	4µM*	50µM*	13*
O=C(Nc1ccc(N2CCN(c3ccc(O)cc3)CC2)cc1)Oc1ccccc1	-4%	-7%	/	-1%	-27%	-30%	0.2*
CC(C)CCC[C@@H](C)[C@H]1CC[C@H]2[C@@H]3CC=C4CC(O)CC[C@]4(C)[C@H]3CC[C@]12C (some centres undefined)	/	23%	/	/	/	/	/
CC(=O)c1ccc(S(=O)(=O)N2CCCC(N(C)CCc3ccccn3)C2)cc1 (centres undefined)	29%	-1%	-2	-22%	12%	-20%	?
Cn1nnc(NC(=S)NC(=O)c2cccs2)n1	-37%	2%	-5	-12%	3.2µM*	?	7.1*
COc1ccc2[nH]cc(CCNc3ncnc4ccc(-c5ccoc5)cc34)c2c1	/	-16%	/	/	/	/	/	RGS4 inh=?
Cc1ccc(C(C)(C)C)cc1S(=O)(=O)N1CCC(C(=O)N2CCN(c3ccc(O)cc3)CC2)CC1	?	-5%	?	-10%	-35%	10%	1.4*
